# Where “and” joins values, the source holds several entries; their conditions need not be identical. Equal values may be shown once. The panel holds about 79,000 compounds, 15% with a hit somewhere; the sample as a whole holds those more often. Values without a mark were called inactive. Calls of active or inactive are those of the source. Rule as the data show it: active = growth inhibition above about 70%; inactive = the rest.
# Columns and labels:
# [1] = NCI Yeast Anticancer Drug Screen. Data for the rad50 strain (AID 155);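 also: 0% = growth of vehicle-only cultures of the same strain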; details: S. cerevisiae rad50 strain growth inhibition, active compounds read high
# Outline: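 Vehicle-treated cultures provide the reference for the growth inhibition reported for compound-exposed, repair-deficient yeast.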
# [2] = NCI Yeast Anticancer Drug Screen. Data for the mec2-1 strain (AID 157); details: S. cerevisiae mec2-1 strain, active compounds read high
# Outline: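 Test agents were screened against the mec2-1 yeast strain, with defined DNA repair or cell cycle alteration. Growth was scored as inhibition against vehicle-only controls.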
# [3] = NCI Yeast Anticancer Drug Screen. Data for the sgs1 mgt1 strain (AID 161);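 also: 0% = growth of cultures given vehicle only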; details: S. cerevisiae sgs1 mgt1 strain, active compounds read high
# Outline: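 Mutant yeast exposed to compound; growth scored against vehicle-only wells.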
# [4] = NCI Yeast Anticancer Drug Screen. Data for the cln2 rad14 strain (AID 165);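 also: 0% = growth equal to vehicle treated cultures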; details: S. cerevisiae cln2 rad14 strain, active compounds read high
# Outline: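 Growth of compound-exposed yeast (cln2 rad14 genotype) measured and expressed as inhibition relative to vehicle.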
# [5] = NCI Yeast Anticancer Drug Screen. Data for the bub3 strain (AID 167); details: S. cerevisiae bub3 mutant strain, active compounds read high
# Outline: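 Mutant yeast screening strain plus compound; vehicle-treated cultures serve as the 0% inhibition reference.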
# [6] = NCI Yeast Anticancer Drug Screen. Data for the mlh1 rad18 strain (AID 175); details: S. cerevisiae mlh1 rad18 strain growth inhibition, active compounds read high
# Outline: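 In this whole-cell yeast screen, a strain with altered DNA damage repair is challenged with compound, and its growth is measured against matched vehicle-treated controls.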
# [7] = at 5.0 µM (retest, dose inferred, filed as 0.5)
# [8] = at 50.0 µM (retest, dose inferred, filed as 5.0)
Structure (SMILES),"growth inhibition [1, 7]","growth inhibition [1, 8]",growth inhibition ([1]; at 50.0 µM),"growth inhibition [2, 7]","growth inhibition [2, 8]",growth inhibition ([2]; at 50.0 µM),"growth inhibition [3, 7]","growth inhibition [3, 8]",growth inhibition ([3]; at 50.0 µM),"growth inhibition [4, 7]","growth inhibition [4, 8]",growth inhibition ([4]; at 50.0 µM),"growth inhibition [5, 7]","growth inhibition [5, 8]",growth inhibition ([5]; at 50.0 µM),"growth inhibition [6, 7]","growth inhibition [6, 8]",growth inhibition ([6]; at 50.0 µM)
N#C[SH2+].N#C[SH2+].N#C[SH2+].N#C[SH2+].[Cu+2].c1ccc(C[P+](c2ccccc2)(c2ccccc2)c2ccccc2)cc1,14%,87% (active),96.8% (active),5%,95% (active),97.8% (active),21%,91% (active),97.9% (active),-8%,82% (active),90.7% (active),5%,90% (active),92.9% (active),45%,97% (active),97.2% (active)
O=C(O)C1C2c3ccccc3C(c3ccccc32)C1Br (centres undefined),-13%,3%,2.7%,0%,9%,3.8%,-7%,8%,-1.2%,3%,-1%,34.2%,-20%,-29%,-8.2%,-11%,-8%,14.1%
CC1(C)N([O-])[N+](=O)C1(C)Br (centres undefined),23%,15%,-2.45%,19%,13%,-10.3%,21%,24%,-20.2%,12%,24%,19.5%,19%,20%,5.55%,20%,15%,11.4%
c1cc2c(cc1NC1=NCCO1)CCCC2,14%,8%,-37%,6%,4%,-30%,-1%,34%,-6.4%,28%,21%,15.8%,-33%,-8%,-22.6%,15%,11%,-41.1%
C(=C/P(c1ccccc1)c1ccccc1)/P(c1ccccc1)c1ccccc1.C(=CP(c1ccccc1)c1ccccc1)P(c1ccccc1)c1ccccc1.[Pt],61%,78% (active),84.4% (active),38%,92% (active),90% (active),33%,92% (active),82.7% (active),36%,82% (active),86.2% (active),56%,89% (active),86.8% (active),41%,91% (active),83.4% (active)
c1ccc(C[As+](c2ccccc2)(c2ccccc2)c2ccccc2)cc1,24%,92% (active),97.3% (active),4%,94% (active),97.7% (active),1%,89% (active),98.8% (active),1%,75% (active),94.7% (active),4%,96% (active),93% (active),11%,89% (active),97.7% (active)
O=C(O)CN(CCN(CC(=O)O)CC(=O)O)CC(=O)O,8%,69%,27.9% and 13.8% and 43.4%,14%,70% (active),42.2% and 20% and 30.6%,11%,74% (active),65.8% and 26.2% and 57.2%,-3%,49%,-14.9% and -22.5% and 17.4%,10%,66%,60.7% and 38% and 53.3%,6%,70% (active),44.4% and 24.2% and 46.9%
O=[n+]1c2ccccc2n([O-])c2ccccc21.[Cl][Ni][Cl],96% (active),99% (active),90.8% (active),75% (active),100% (active),92.7% (active),89% (active),99% (active),92.3% (active),33%,98% (active),90.6% (active),68%,100% (active),89% (active),92% (active),96% (active),91.9% (active)
CN1CC(Br)(Br)C(=O)N(C)C1=O,18%,99% (active),89.8% (active),2%,100% (active),93.3% (active),-9%,99% (active),92.8% (active),-4%,99% (active),93.4% (active),-18%,100% (active),92.9% (active),2%,100% (active),88% (active)
CC(C)CCCC(C)CCC1C(=O)NC(=O)NC1=O (centres undefined),6%,23%,-6.75% and 8.2%,-17%,4%,-0.5% and -2.3%,-6%,21%,-8.05% and 38.9%,-1%,3%,-31.1% and -44.4%,-3%,-3%,-5.55% and -18.1%,13%,48%,2.7% and -0.7%
COC(=O)C(CCCN=C(N)N[N+](=O)[O-])NC(=O)c1ccc2c(c1O)C(=O)c1ccccc1C2=O (centres undefined),8%,15%,71.6% (active),4%,11%,28.7%,6%,18%,68.6%,-4%,3%,47.9%,2%,5%,14.5%,5%,20%,66.2%
CC(CCS(C)(=O)=O)([N+](=O)[O-])[N+](=O)[O-],48%,99% (active),55.2%,16%,99% (active),55%,28%,99% (active),52.6%,14%,99% (active),56.4%,27%,99% (active),99% (active),24%,100% (active),98.3% (active)
C[n+]1ccccc1-c1nc(-c2cccc[n+]2C)nc(-c2cccc[n+]2C)n1,37%,75% (active),56.6%,46%,57%,49.6%,23%,69%,79.6% (active),14%,51%,21.9%,19%,73% (active),44.9%,37%,82% (active),84.2% (active)
COC1C(C)OC(OC2CC(C)(O)Cc3cc4c(c(O)c32)C(=O)c2c(O)cc3c(c2C4=O)OC2OC3(C)C(O)C(N(C)C)C2O)C(OC)C1(C)OC (centres undefined),69%,96% (active),89.5% (active),75% (active),99% (active),93% (active),76% (active),97% (active),91% (active),58%,91% (active),88% (active),77% (active),94% (active),91.5% (active),83% (active),98% (active),90% (active)
Cc1ccc(C(=O)CCl)o1,-114%,97% (active),98.7% (active),-29%,98% (active),99.7% (active),-46%,94% (active),76% (active),-54%,77% (active),71.4% (active),-34%,98% (active),99.2% (active),-96%,95% (active),98.5% (active)
C1CC[N-]CC1.C1CC[N-]CC1.N#CO.[Ag],99% (active),99% (active),99.2% (active),100% (active),99% (active),99.5% (active),100% (active),99% (active),99.4% (active),99% (active),99% (active),99% (active),99% (active),99% (active),99.6% (active),99% (active),99% (active),99.3% (active)
ClC1=NSSC1(Cl)Cl,16%,96% (active),90.4% (active),16%,99% (active),92.5% (active),18%,99% (active),91.2% (active),20%,78% (active),87.7% (active),21%,99% (active),90.3% (active),17%,90% (active),92.2% (active)
CCC[CH2][Sn]([Cl])([CH2]C)[O][Sn]([Cl])([CH2]C)[CH2]CCC (centres undefined),88% (active),98% (active),83.5% (active),96% (active),99% (active),88.2% (active),81% (active),97% (active),89.6% (active),84% (active),97% (active),91.2% (active),84% (active),97% (active),89.2% (active),95% (active),98% (active),90.2% (active)
